Source: PubChem BioAssay
CF NFkB block: inhibitors of cystic fibrosis induced NF-kB. KKLEB NF-kB-GFP reporter, PAF-induced, GFP fluorescence overnight. inhibition, % at 5 µM. 360,000 tested, 0.86% active. AID 588850;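 active means at least 50% inhibition at 5 µM, scaled per plate between neutral and stimulator controls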;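 further: PAF is a Pseudomonas aeruginosa culture filtrate used as stimulus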
HIF-2a inh: blocks HIF-2a reporter activity | 786-0 RCC cells HIF-2a reporter, luciferase luminescence, overnight | inhibition, % at 18.8 µM | 360,000 tested, 0.72% active;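 active means inhibition of the luminescence signal of 40% or more relative to plate controls, in a single-dose primary screen at 18.75 µM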
Peg3 promoter: inhibitors of Peg3 promoter | HeLa PEG-Prom luciferase reporter, luminescence, overnight | inhibition, % at 20 µM | 360,000 tested, 1.7% active;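 active means inhibition of at least 50% at 20 µM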
ABHD5 PLIN5 PPI: blocks binding of human ABHD5 to perilipin-5. Split G. princeps luciferase complementation, luminescence, 4 h. inhibition, % at 4 µM. 360,000 tested, 0.78% active. Q00G26+Q8WTS1;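 active means inhibition above the mean inhibition across every tested compound plus 3 SD, cut at about 22% in these data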
KKLEB cytotox: counter-screen for CF NF-kB inhibitors: cytotoxicity | AID 602141 | activity change (cytotoxicity), % at 5 µM | 360,000 tested, 0.36% active | KKLEB CF airway cells viability, ATPlite luminescence, overnight; hits give low values; cells stimulated with P. aeruginosa culture filtrate;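 active means corrected activity change at or below -50% at 5 µM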
MITF TRPM1 inh: MITF TRPM1 promoter inhibition in SK-MEL-5 cells; SK-MEL-5 TRPM1 promoter luciferase, 24 h; inhibition, % at 12.5 µM; 330,000 tested, 0.83% active;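 active means mean inhibition across replicates of 60% or more, whatever share of single replicates reaches that level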
Numbers stand for hits; – = inactive; ? = inconclusive; · = not tested or not shown. Most compounds without a hit are left out; they make up all but 3.1% or so of the library.

SMILES	CF NFkB block	HIF-2a inh	Peg3 promoter	ABHD5 PLIN5 PPI	KKLEB cytotox	MITF TRPM1 inh
COc1ccc(-c2csc(NC(=O)c3ccccc3NS(=O)(=O)c3ccc(F)c(F)c3)n2)cc1	55	–	–	–	-51	77
O=C1N(c2ccccc2C(F)(F)F)OC1(Cc1ccccc1)c1ccccc1 (centres undefined)	–	–	58	–	–	–
COc1ccc([N+](=O)[O-])cc1NC(=S)NC(NC(=O)C(c1ccccc1)c1ccccc1)C(Cl)(Cl)Cl (centres undefined)	–	–	50	–	–	–
Cc1c(CCC(=O)N2CCC(C(=O)O)CC2)c(=O)oc2cc3oc4c(c3cc12)CCCC4	–	58	–	–	–	–
Cc1cc(CN2CCN(CC(=O)Nc3cc(C(F)(F)F)ccc3-n3cncn3)CC2)no1	–	–	–	–	–	·
CC(C)(C)c1cc(C(=O)N/N=C/c2ccccc2O)n(-c2ccccc2)n1	–	–	50	–	–	–
CC#CCOCC1CN(C)C(=O)O1 (centres undefined)	–	–	–	–	–	·
O=C(CCN1CCOCC1)N1c2ccccc2Sc2ccc(Cl)cc21	–	–	–	–	–	–
COc1ccc(CCN2C(=O)CSC2=S)cc1OC	–	61	60	–	–	–
CCn1cc(C(=O)Nc2ncccc2O)c(=O)c2cc(F)c(N3CCN(C(=O)c4ccco4)CC3)cc21	–	–	53	–	–	–
CCOC(=O)c1ccc(Nc2ncnc3ccc(C)cc23)cc1	–	–	–	–	–	–
Cc1nc(NN)c2c3c(sc2n1)COC(C)(C)C3	–	–	–	–	–	–
O=C(CSc1nnnn1-c1cccnc1)Nc1ccc(F)cc1F	–	–	–	–	–	–
O=C(CSc1ncnc2sc(-c3ccccc3)cc12)NC1CCS(=O)(=O)C1 (centres undefined)	–	–	–	–	–	–
Cn1c(CNC(=O)CNC(=O)c2cccc(F)c2)cc(=O)n(C)c1=O	–	–	–	–	–	–
CC1=NN(C(N)=S)C(=O)C1N=Nc1cccc(C(=O)O)c1 (centres undefined)	–	46	–	–	–	–
O=C(ONC1=NCCCCC1)c1ccc(Cl)cc1	–	–	101	–	–	–
O=S(=O)(Nc1ccc(-c2ccc3nncn3n2)cc1)c1ccccc1F	–	–	51	–	–	–
Cc1ccc(S(=O)(=O)Nc2ccccc2C(=O)Nc2nc(-c3ccc(F)cc3)cs2)cc1	–	–	–	–	-58	–
N/C(=N\OC(=O)Cc1cccc2ccccc12)c1ccccn1	–	–	–	–	–	–
CC1(C(=O)NS(=O)(=O)c2cccc(F)c2)CCN1C(=O)C1CCCCC1 (centres undefined)	–	–	–	–	–	·
COc1ccc(/C=N/n2c(=O)[nH]c3c([nH]c4ccc(Br)cc43)c2=O)cc1CN1CCOCC1	–	–	–	–	–	–
Cc1nnnn1/C(=C\c1ccccc1)C(=O)OCC(=O)NC(C)(C)C	–	–	–	–	–	–
CCN(CC(=O)Nc1ccc(NC(C)=O)cc1)C(=O)/C=C/c1cn(-c2ccccc2)nc1-c1cccs1	–	–	–	–	–	–
Cc1cc2nc(-c3ccc(SCC(=O)Nc4ccc5c(c4)OCCO5)nc3)[nH]c2cc1C	–	–	–	–	-54	–
SMILES	CF NFkB block	HIF-2a inh	Peg3 promoter	ABHD5 PLIN5 PPI	KKLEB cytotox	MITF TRPM1 inh
Cc1ccc(C(=O)NC2CCN(CC(=O)NC3CCC(C)CC3)CC2)cc1 (centres undefined)	–	–	–	–	–	–
O=C(COC(=O)c1ccc(O)cc1)NC(c1ccccc1)c1ccccc1	–	–	–	–	–	–
C=CCN(CC=C)C(=S)NC(=O)c1ccc(C)c(Br)c1	–	–	–	–	–	–
O=C(NC(NC(=S)Nc1c(Cl)cccc1Cl)C(Cl)(Cl)Cl)c1cccc([N+](=O)[O-])c1 (centres undefined)	–	–	52	–	–	–
CCn1cc(C(=O)NC(C)C)c(=O)c2cc(F)c(N3CCN(C(=O)c4ccco4)CC3)cc21	–	–	–	–	–	–
Cc1ccc(-c2[nH]ncc2/C=N/n2c(COc3ccccc3)nc3ccccc3c2=O)cc1	–	–	52.1	–	–	–
CCOC(=O)C1=C(CSc2nc3ccccc3s2)NC(=O)NC1c1ccc(OC)cc1 (centres undefined)	–	–	63.5	–	–	–
COc1ccc2ccc(O)c(CN(C)CC(=O)Nc3ccccc3C(F)(F)F)c2c1	–	–	–	22.4	–	–
CCCCNc1cc(=O)n(C)c(=O)n1C	–	–	–	–	–	–
CCOC(=O)c1ccc(NC(=O)c2nc[nH]c2C(=O)NCCNC(=O)c2[nH]cnc2C(=O)Nc2ccc(C(=O)OCC)cc2)cc1	76	–	91	–	-50	100
Cc1ccc(-c2nc(C(=O)NCCCN(C)C)cc3c2[nH]c2ccccc23)cc1	–	–	91	–	–	76
COC(=O)c1c(NC(=O)C(Cl)Cl)sc2c1C(C(=O)OC)CC2 (centres undefined)	–	–	81	–	–	?
O=C1C2C3C=CC(CNS(=O)(=O)c4ccccc4)(O3)C2C(=O)N1c1ccc(Cl)cc1 (centres undefined)	–	–	–	–	–	–
CSc1ncc(CN2CCCC(C(=O)Nc3ccc(-c4ccco4)cc3)C2)cn1 (centres undefined)	–	–	–	35	–	–
Cc1ccc(OCC(O)Cn2c(=N)n(CCN3CCCCC3)c3ccccc32)cc1 (centres undefined)	–	–	78.3	–	–	–
CC(=O)OCC(O)C1(O)CCC2C3CCC4=CC(=O)CCC4(C)C3C(O)CC21C (centres undefined)	–	–	–	–	–	·
Cc1ccc(NC(=O)N2CCCN(C(=O)OC(C)(C)C)CC2)cc1Cl	–	–	–	–	–	–
CCCCn1c(=N)n(CCOc2ccc(C)cc2)c2ccccc21	–	–	100.1	–	–	64.1
COc1ccc(C(=O)/C=C/c2ccc(OC)cc2OC)c(O)c1	–	–	–	–	–	–
CC[C@]1(c2ccccc2C)ON(c2ccccc2C(F)(F)F)C1=O	–	–	–	–	–	–
Cc1ccnc(NC(=O)CCC(=O)c2cccs2)c1	–	51.1	–	–	–	–
CCOC(=O)c1cc2c(=O)n3cccc(C)c3nc2n(CC(C)C)c1=NC(=O)c1ccco1	–	–	–	–	–	–
COc1ccc(-c2cc(=O)oc3cc(OC(C)C(=O)NC4CC4)ccc23)cc1 (centres undefined)	–	–	–	–	–	–
CCn1c(O)c(/C=C2\C=NN=C2c2ccc(C)cc2)sc1=S	–	–	–	–	–	–
Cc1cc(NC(=O)C(C)SCC(=O)N(C)CC(=O)Nc2ccc(F)cc2)no1 (centres undefined)	–	–	–	23	–	–
O=C(Nc1cccc(OCC(=O)N2CCOCC2)c1)c1cccc([N+](=O)[O-])c1	–	–	–	–	–	–
CC1CC(=O)N(CC(=O)Nc2ccc(F)cc2)c2ccccc2S1(=O)=O (centres undefined)	–	–	–	–	–	–
